# Only some compounds are listed: those with a hit (about 1.2% of all), similar ones and a draw of the others.
# RGS8-Gao reg: modulates binding of RGS8 to human Galphao; P09471; multiplexed bead flow cytometry; actives lie on both sides; response (percent of control binding), % at 10 µM; 0.34% of 220,000 active; AID 1423; in the data active = response below about 60% or above about 140%; inactive = in between;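 note: Galphao activated as the GDP aluminium fluoride complex binding bead-coupled RGS8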
# Target sequence (P09471 whole entry, looked up): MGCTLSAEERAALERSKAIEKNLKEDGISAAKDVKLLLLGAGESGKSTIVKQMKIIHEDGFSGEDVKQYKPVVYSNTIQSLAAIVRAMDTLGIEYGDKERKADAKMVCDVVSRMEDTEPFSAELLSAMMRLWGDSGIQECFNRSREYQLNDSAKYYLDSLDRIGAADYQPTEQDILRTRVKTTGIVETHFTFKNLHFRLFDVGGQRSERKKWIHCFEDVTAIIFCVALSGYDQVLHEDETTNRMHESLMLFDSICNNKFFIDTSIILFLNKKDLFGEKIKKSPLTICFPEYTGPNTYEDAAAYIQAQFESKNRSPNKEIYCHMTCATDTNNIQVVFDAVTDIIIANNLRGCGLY
# RGS7-Gao: human RGS7-Galphao interaction regulation; AID 1439; binding response (% of control), % at 10 µM; Multiplexed bead flow cytometry, RGS7-Galphao binding; actives lie on both sides; 0.35% of 220,000 active; in the data active = binding response below about 49% or above about 150%; inconclusive = no clear call, values can overlap the other calls; inactive = in between;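 note: fluorescent Galphao held in activated GDP-AlF4 state binding bead-coupled RGS7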
# RGS4-Gao reg: human RGS4-Galphao interaction regulation; binding response (% of control), % at 10 µM; Multiplexed bead flow cytometry, RGS4-Galphao binding; actives lie on both sides; P09471; 0.33% of 220,000 active; in the data active = binding response below about 49% or above about 150%; inactive = in between;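 note: fluorescent Galphao activated with aluminum fluoride binding bead-coupled RGS4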
# RGS16-Gao: modulates binding between human RGS16 and Galphao. bead-based flow cytometry RGS16-Galphao binding, fluorescence; actives lie on both sides. O15492+P09471. 0.38% of 220,000 active. AID 1441. binding response (% of control), % at 10 µM; call rule not given here;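 note: Galphao activated by GDP with aluminum fluoride before binding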
# GSH bead fluor: compound fluoresces at 488/530 nm on GSH beads; GSH beads flow cytometry, compound fluorescence 488/530 nm; stronger effect = higher value; fluorescence (KMESF) at 10 µM; 0.25% of 190,000 active; AID 1776; in the data active = fluorescence above about 89;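 note: glutathione beads carrying GST-tagged Bcl family fusion proteins plus one bare bead set; values are compound well signal with DMSO vehicle wells as background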
# Avidin bead fluor: avidin bead compound fluorescence profile. Avidin beads, compound fluorescence 488/530 nm, flow cytometry; stronger effect = higher value. fluorescence (KMESF) at 10 µM. 0.38% of 220,000 active; in the data active = fluorescence above about 47
# Numbers without * were called inactive; ? = inconclusive; / = not tested or not shown; ! = not confirmed by another sample.
SMILES,RGS8-Gao reg,RGS7-Gao,RGS4-Gao reg,RGS16-Gao,GSH bead fluor,Avidin bead fluor
O=c1cc(-c2ccccc2)[nH]n1-c1nc2ccccc2[nH]1,96,106,94,90,25,50*
CC12CCC(C(=O)Nc3cccc(Cl)c3)(C(Br)C1=O)C2(C)C (stereo unspecified),105,109,107,115,9,16
COc1ccc(-c2cc3ccccc3oc2=O)cc1NC(=O)c1ccc(Br)o1,106,123,148,149,30,47*
Cc1ccc(Nc2nc(N)c([N+](=O)[O-])c(NCc3ccccc3)n2)cc1,103,?,105,104,/,8
Cc1nc2cc(NC(=O)N3CC4(C)CC3CC(C)(C)C4)ccc2n1C (stereo unspecified),98,105,99,97,19,48*
CCn1c(N)c(C(=O)NC)sc1=S,69,126,99,44,87*,8
C=C(C)c1cccc(C(C)(C)NC(=O)NCCCn2ccnc2)c1,101,103,101,100,25,50*
S=C(Nc1ccc2c(c1)OCCO2)Nc1ccc2c(c1)OCO2,97,93,90,99,27,9
O=C(Nc1ccccn1)C(=O)N1CCCCC1,87,94,89,59,96*,5
Cc1ccc(NC(=O)CCCSc2ccccc2)cc1S(=O)(=O)N1CCOCC1,101,149,110,113,10,101*
CCCCOc1ccc(S(=O)(=O)Nc2ccc(NC(C)=O)cc2)cc1,108,106,103,116,129*,5
CCSc1ncnc2c1sc1nc3c(cc12)COC(C)(C)C3,98,99,99,84,9,3
CCc1ccc(NC(=O)CSc2nnc(Cn3c(=O)sc4ccccc43)n2C)cc1,102,104,103,105,16,27
O=C(NCC1CCCO1)c1cccnc1Nc1ccccc1F (stereo unspecified),105,112,107,100,15,52*
O=C(NC(c1ccccc1)c1ccccc1)c1ccc(S(=O)(=O)C(F)F)cc1,100,110,102,102,16,58*
O=C(O)C1CC=CCC1C(=O)NCc1ccc2c(c1)OCO2 (stereo unspecified),103,100,98,104,102*,4
CC(=O)Nc1cccc(OCC(=O)NS(=O)(=O)c2ccc(Cl)cc2)c1,100,104,104,107,99*,28
COc1cccc(/C=N/NC(=O)c2ccc(=O)n(C)c2)c1OC,103,105,102,101,11,12
COC(=O)c1cc(NS(=O)(=O)c2ccc(C)c3ccccc23)ccc1N1CCOCC1,101,?,102,104,/,7
Cc1nn(CC(=O)NCc2cc3ccccc3[nH]2)c(C)c1[N+](=O)[O-],100,102,102,105,6,2
O=C(CONS(=O)(=O)c1ccc(Cl)cc1)NCCNc1ncc(C(F)(F)F)cc1Cl,102,92,100,102,15,10
COCCn1c(SCC(=O)N2CC(=O)Nc3ccccc32)nc2ccccc21,101,102,100,105,6,13
Cc1ccc(-c2[nH]ncc2/C=N/n2c(COc3ccccc3C)nc3ccccc3c2=O)cc1,108,105,104,126,12,2
COc1ccc(N2C(=O)CSC23C(=O)Nc2ccccc23)cc1 (stereo unspecified),101,101,99,102,100*,7
CCC(C)NS(=O)(=O)c1ccc(OCC(=O)NCc2ccccn2)cc1 (stereo unspecified),102,110,104,107,14,16
SMILES,RGS8-Gao reg,RGS7-Gao,RGS4-Gao reg,RGS16-Gao,GSH bead fluor,Avidin bead fluor
COc1cccc(NC(=O)Nc2nnc(-c3ccccc3SCc3ccccc3)s2)c1,105,101,105,106,9,7
COc1ccc(N2CCN(C(=O)CSc3nnc(NC(=O)C4CCC4)s3)CC2)cc1,103,103,102,100,10,9
O=C(NCCOC(=O)c1ccccc1C(=O)OCCNC(=O)c1cccnc1)c1cccnc1,100,101,100,100,36,6
CC1CC(C)(C)NC(=S)N1CCCC(=O)Nc1ccc2c(c1)OCCO2 (stereo unspecified),97,?,99,99,11,13
COc1ccc(-c2cc(-c3n[nH]c(=S)n3-c3ccccc3OC)[nH]n2)cc1,94,104,97,93,20,11
O=C(CCCc1nc(-c2ccccc2)no1)N1CCOCC1,100,102,95,71,248*,3
C=C1c2cccc(O)c2C(O)=C2C(=O)[C@]3(O)C(O)=C(C(N)=O)C(=O)[C@@H](N(C)C)[C@@H]3[C@@H](O)[C@H]12,101,105,92,96,21,5
COc1ccc(C2C(C(N)=O)=C(C)Nc3nc(-c4ccccc4OC)nn32)cc1OC (stereo unspecified),100,95,93,99,15,25
Cc1ccc(NS(=O)(=O)c2ccc(C(=O)N3CCCN(C)CC3)cc2)cc1,97,99,99,102,12,21
CN1C(=O)c2ccccc2C(C(=O)NCCCN2CCCC2=O)C1c1c[nH]c2ccccc12 (stereo unspecified),102,103,105,102,6,10
COc1ccccc1-n1cc(CN2CCN(C3CCCCC3)C(CCO)C2)cn1 (stereo unspecified),103,?,102,100,12,9
O=C(C1CCN(S(=O)(=O)N2CCC3(CC2)OCCO3)CC1)N1CCN(Cc2ccccc2)CC1,98,147,130,123,26,133*
O=C(Nc1nc(-c2ccccc2)cs1)c1cccc([N+](=O)[O-])c1,12*,13*,21*,1.7*,19,-2
Cc1ccc(C(=O)OCC(=O)N2CCc3ccccc32)cc1,105,115,120,120,10,50*
CCCCN1CC(O)=C(c2nc3ccccc3s2)C1=N,103,133,105,113,25,110*
Cc1ccc(NC(=O)c2ccccc2CCc2ccccc2)c(C)c1,100,122,102,103,33,56*
O=C(CCc1nnc(CCCCc2ccccc2)o1)N1CCCCC1CCO (stereo unspecified),105,?,107,105,/,6
CN(CCN1CCc2ccccc2C1)Cc1nc(Cc2ccccc2F)no1,27*,17*,28*,20*,13,2
CC(Sc1nnc(Cc2cccs2)n1C1CCCCC1)C(=O)N1CCc2ccccc21 (stereo unspecified),97,104,98,98,17,48*
COc1cc(C(=O)COC(=O)CNC(=O)C2CCCCC2)cc(OC)c1OC,102,107,103,101,15,53*
Cc1cccc(Nc2cc(C)c3c(O)cccc3n2)c1C,106,98,96,120,13,5
O=C(Nc1ccc(Cl)cc1)C1=Cc2cc(Cl)ccc2OC1,97,104,101,102,13,48*
COc1ccc(Cn2c(=O)[nH]c3cc(C(=O)NCc4ccc5c(c4)OCO5)ccc3c2=O)cc1,100,109,102,106,19,65*
Oc1ccc(Br)cc1C=Nc1ccc2c3c(cccc13)CC2,80,90,92,43,4,12

# Assay outcomes (PubChem BioAssay)
